The record followed here is ChEMBL document CHEMBL1157539, “Thousands of chemical starting points for antimalarial lead identification” (Nature, 2010).

What all share (type): functional
The subject of assay [1] is Plasmodium falciparum. The assay is described as follows: GSK_TCMDC: Inhibition of Plasmodium falciparum 3D7 in whole red blood cells, using parasite LDH activity as an index of growth. Test compounds present at 2uM.
Assay [2] deals with Plasmodium falciparum. The assay is described as follows: GSK_TCMDC: Inhibition of Plasmodium falciparum Dd2 in whole red blood cells, using parasite LDH activity as an index of growth. Test compounds present at 2uM.
The next assay concerns HepG2. The assay is described as follows: GSK_TCMDC: Percent inhibition of human HepG2 cell line. Test compounds present at 10uM.

Take `COc1ccc(NC(=O)c2ccc(-c3ccc(-c4cccnc4)cc3)c(C)c2)cc1OCCN(C)C.Cl`: the Inhibition in the assay on Plasmodium falciparum [1] came out at 99%; with Plasmodium falciparum [2], 73%; with HepG2, 24%.

Consider `CCCCCCc1cc(Oc2c(I)cc(C[C@H](N)C(=O)O)cc2I)ccc1O`, for which the Inhibition in the assay on Plasmodium falciparum [1] was found to be 97%; in the assay with Plasmodium falciparum [2], 0%; with HepG2, 0%.

Consider `CCn1ccc2c(N3CCCS3(=O)=O)cc(C(=O)N[C@@H](Cc3ccccc3)[C@H](O)CNC3CCCCC3)cc21`, for which the Inhibition is on record as 97% with Plasmodium falciparum [1], 98% in the assay with Plasmodium falciparum [2] and 0% in the assay on HepG2.

On to `Oc1ccc(CCNCc2ccc(OCc3ccccc3)c(OCc3ccccc3)c2)cc1`, for which the values for the Inhibition in the assay with Plasmodium falciparum [1], in the assay with Plasmodium falciparum [2] and with HepG2 were 88%, 9% and 31%, respectively.

Take `CNCCNCc1cccc(-c2cccc(-c3nc4cc(C(F)(F)F)ccc4[nH]3)c2)c1.O=C(O)C(F)(F)F`: the Inhibition with Plasmodium falciparum [1] is recorded as 100%; with Plasmodium falciparum [2], 97%; in the assay on HepG2 it was 22%.

As for `N=C(N)Nc1nc(-c2cccc(NC(=O)NCC(c3ccccc3)c3ccccc3)c2)cs1`, the Inhibition with Plasmodium falciparum [1] worked out at 100%; in the assay with Plasmodium falciparum [2], 87%; in the assay with HepG2, 0%.

Take `COC(=O)c1ccc(CC(C)NCC(O)c2ccc(C(O)CNC(C)Cc3ccc(C(=O)OC)cc3)cc2)cc1.O` (stereo not given): the figures for the Inhibition in the assay on Plasmodium falciparum [1], with Plasmodium falciparum [2] and with HepG2 were 88%, 13% and 24%, respectively.

For `Br.CC1(C)NC(N)=NC(=N)N1OCCCOc1ccc([N+](=O)[O-])cc1`, the Inhibition was 94% with Plasmodium falciparum [1], 80% with Plasmodium falciparum [2] and 68% in the assay on HepG2.

In the case of `O=C(OCc1ccccn1)c1nc2ccccc2[nH]1`, the Inhibition in the assay with Plasmodium falciparum [1] worked out at 92%; in the assay on Plasmodium falciparum [2], 97%; with HepG2 it was 63%.

In the case of `COc1ccc2nccc([C@@H](O)CN3CCC(NCCOc4ccncc4)CC3)c2c1.O=C(O)C(=O)O`, the Inhibition with Plasmodium falciparum [1] was determined as 100%; in the assay with Plasmodium falciparum [2], 0%; in the assay with HepG2, 11%.

In the case of `Nc1c2ccccc2nc2cc(Cl)ccc12`, the Inhibition amounted to 100% in the assay with Plasmodium falciparum [1], 86% in the assay with Plasmodium falciparum [2] and 24% in the assay on HepG2.

`CN(C)/C(=N/C(=N)Nc1ccc(Cl)cc1)NCCCCCCN/C(=N\C(=N)Nc1ccc(Cl)cc1)N(C)C`: the results for the Inhibition with Plasmodium falciparum [1], with Plasmodium falciparum [2] and in the assay on HepG2 were 97%, 98% and 11%, respectively.

On to `O=C(NCCCNc1ccc2ccccc2n1)c1cc2c(Cl)cc(Cl)cc2[nH]1`, for which the Inhibition in the assay with Plasmodium falciparum [1] is 100%; with Plasmodium falciparum [2], 100%; with HepG2, 40%.

`Cc1cc(N[C@@H](Cc2ccccc2)C(=O)NCc2cccs2)nc(NCCc2cccnc2)n1.O=C(O)C(F)(F)F`: the Inhibition was 84% in the assay on Plasmodium falciparum [1], 38% in the assay on Plasmodium falciparum [2] and 10% with HepG2.

Turning to `Cc1ccc2nc(N/C(N)=N/C(=O)NC3CCCCC3)nc(C)c2c1`, the Inhibition is given as 99% with Plasmodium falciparum [1], 94% in the assay with Plasmodium falciparum [2] and 8% in the assay on HepG2.

Consider `COc1cccc(NC(=O)Nc2cc(C)nc3ccccc23)c1`, for which the Inhibition with Plasmodium falciparum [1] is reported as 100%; in the assay on Plasmodium falciparum [2], 48%; in the assay with HepG2, 2%.

On to `N#Cc1ccc2c(c1)CN(C1CCC(NC(=O)C3=Cc4cc(Cl)ccc4OC3)CC1)CCC2` (stereo not given), for which the Inhibition came out at 93% in the assay with Plasmodium falciparum [1], 8% with Plasmodium falciparum [2] and 0% in the assay with HepG2.

As for `Cc1cnc(Nc2ccccc2)nc1NCCC(=O)Nc1ccccc1.O=C(O)C(F)(F)F`, the Inhibition was 89% in the assay on Plasmodium falciparum [1], 7% with Plasmodium falciparum [2] and 10% in the assay with HepG2.

For the compound `CC(C)Cc1nc2nc(N)nc(N)c2cc1C(C)C`, the Inhibition in the assay with Plasmodium falciparum [1] was found to be 96%; in the assay with Plasmodium falciparum [2], 3%; with HepG2, 67%.

`CN1Cc2ccc(NS(=O)(=O)c3ccc(-c4ccoc4)cc3)cc2C1.Cl`: the Inhibition came out at 97% in the assay on Plasmodium falciparum [1], 2% in the assay with Plasmodium falciparum [2] and 0% with HepG2.

For `COc1ccc(NC(=O)/C=C/c2ccccc2Cl)cc1OCCN1CCC(N2CCCCC2)CC1`, the Inhibition in the assay with Plasmodium falciparum [1] was found to be 100%; with Plasmodium falciparum [2] it was 49%; in the assay on HepG2, 3%.

Take `Cc1cc(N[C@@H](CC(C)C)C(=O)NCCc2ccccc2)nc(Nc2ccccc2)n1.O=C(O)C(F)(F)F`: the Inhibition is listed as 100% in the assay on Plasmodium falciparum [1], 38% in the assay with Plasmodium falciparum [2] and 1% in the assay on HepG2.

For `COc1cc(CNCCCCCCNCc2cc(OC)c(OC)c3ccccc23)c2ccccc2c1OC.CS(=O)(=O)O`, the Inhibition in the assay on Plasmodium falciparum [1], in the assay with Plasmodium falciparum [2] and with HepG2 was 100% throughout.

In the case of `N#CCCN1CCN(Cc2cccc(-c3ccc(-c4nc5cc(F)ccc5[nH]4)cc3)c2)CC1.O=C(O)C(F)(F)F`, the Inhibition in the assay on Plasmodium falciparum [1] is reported as 100%; in the assay on Plasmodium falciparum [2], 35%; with HepG2 it was 18%.

For the compound `O=C(NCc1ccccc1)Nc1cccc(-c2cccc(-c3nc4cc(C(F)(F)F)ccc4[nH]3)c2)c1`, the Inhibition in the assay with Plasmodium falciparum [1] is recorded as 95%; in the assay with Plasmodium falciparum [2], 30%; in the assay on HepG2, 56%.

`Cc1nnsc1C(=O)Nc1cccc(-c2cccc(-c3nc4cc(F)ccc4[nH]3)c2)c1`: the figures for the Inhibition with Plasmodium falciparum [1], with Plasmodium falciparum [2] and in the assay on HepG2 were 100%, 45% and 35%, respectively.

Turning to `CC(C)(C)C1=CC(=NNC(=O)c2ccncc2)C=C(C(C)(C)C)C1=O`, the results for the Inhibition in the assay on Plasmodium falciparum [1], in the assay on Plasmodium falciparum [2] and in the assay with HepG2 were 99%, 99% and 47%, respectively.

`Oc1ccc(CCNc2nc(NCc3ccccc3-c3ccc(C(F)(F)F)cc3)nc(N3CCNCC3)n2)cc1`: the values for the Inhibition in the assay with Plasmodium falciparum [1], with Plasmodium falciparum [2] and in the assay with HepG2 were 97%, 53% and 17%, respectively.

`CCc1cc(-c2onc(C)c2-c2cc3ccccc3o2)c(O)cc1OC`: the Inhibition in the assay on Plasmodium falciparum [1] was 95%; in the assay with Plasmodium falciparum [2] it was 33%; in the assay with HepG2, 48%.

On to `O=c1cc(NCCC(CNCc2cc3ccccc3o2)NCc2cc(Br)cc(Br)c2)[nH]c2ccccc12` (stereo not given), for which the Inhibition was 100% in the assay with Plasmodium falciparum [1], 94% with Plasmodium falciparum [2] and 6% in the assay on HepG2.

For orientation: Inhibition means the relative decrease from the control value, in per cent. High values mean a strong effect, low ones a weak effect.
